Assay [1] can be described thus: NFAT Signaling Pathway (AID 444).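 Further: carbachol stimulus at about its EC50 of 1 µM final; on the % scale 0 is the no-effect control and ±100 the full control effect.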 As to conditions: Jurkat NFAT-bla M1, carbachol, beta-lactamase ratio, 5 h; at 17.2 µM (top of the series) unless noted. A digest of the protocol:
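Jurkat cells with NFAT-driven β-lactamase reporter and co-expressed M1 receptor, stimulated with carbachol (final 1 uM, ~EC50), compound titration, 5 h at 37 °C. CCF4 loaded 1 h at RT; 460/530 nm ratio gave %activity and AC50.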

A short description of assay [2]: Stat Signaling Pathway (AID 446).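 Further: ME-180 cervical cancer cells given 40 pM IL-6 alongside compound; SIE-controlled beta-lactamase reporter measured as 460/530 nm FRET emission ratio; on the % scale 0 is the no-effect control and ±100 the full control effect.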 The following applies: ME-180 SIE beta-lactamase reporter, IL-6 stimulated, 5 h; at 17.2 µM (top of the series) unless noted. The method in brief:
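Reporter line: ME-180 cervical carcinoma, SIE-beta-lactamase. Treatment: compound with 40 pM IL-6, 5 hrs, 37 C, in low-serum OPTI-MEM with 10 mM HEPES pH 7.3. Detection: 460/530 nm fluorescence.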

Assay [3] addresses Glucocorticoid receptor (Homo sapiens) (UniProt P04150). Put plainly: GR-GFP Redistribution (AID 450;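 active means compounds whose dose series gives a full or clear partial fitted curve of increased nuclear translocation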; further: potency means the concentration at half of the fitted maximal effect). As to conditions: U2OS GR-GFP nuclear translocation, laser cytometry, 2 h; series mostly up to 20.6 µM.
The target of assay [4] is Mitogen-activated protein kinase 10 (Mus musculus) (UniProt Q61831). Put plainly: JNK3 AlphaScreen Assay (AID 530).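 Further: kinase came from lysate of stimulated human HepG2 cells; signal reports phosphorylation of biotinylated GST-cJun 1-79 at Ser73 with 10 µM ATP; on the % scale 0 is the no-effect control and ±100 the full control effect.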 As to conditions: JNK3 lysate, c-Jun phosphorylation; series mostly up to 57.1 µM. A digest of the protocol:
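Pre-activated (IL-1β/TNFα) JNK3 in HepG2 lysates phosphorylates biotin-GST-cJun(1-79), 10 uM ATP; anti-phospho-cJun(Ser73) AlphaScreen read at room temperature, pH 7.6 Tris buffer. Compounds pre-incubated 15 min as titrations.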

Molecules are shown by their SMILES. A number with no mark means an inactive call. Results filed as inconclusive are left out. Active and inactive are the calls of the source. Unless noted, the call rests on the fitted dose curve; in most records, active means well fitted curve in either direction with a large enough effect (not every such curve was filed as active); inconclusive means small, poorly fitted or top-dose-only effect, or another doubt; inactive means flat fitted curve, though single readings scatter.

Chain of Glucocorticoid receptor (Homo sapiens) (P04150 whole entry, looked up): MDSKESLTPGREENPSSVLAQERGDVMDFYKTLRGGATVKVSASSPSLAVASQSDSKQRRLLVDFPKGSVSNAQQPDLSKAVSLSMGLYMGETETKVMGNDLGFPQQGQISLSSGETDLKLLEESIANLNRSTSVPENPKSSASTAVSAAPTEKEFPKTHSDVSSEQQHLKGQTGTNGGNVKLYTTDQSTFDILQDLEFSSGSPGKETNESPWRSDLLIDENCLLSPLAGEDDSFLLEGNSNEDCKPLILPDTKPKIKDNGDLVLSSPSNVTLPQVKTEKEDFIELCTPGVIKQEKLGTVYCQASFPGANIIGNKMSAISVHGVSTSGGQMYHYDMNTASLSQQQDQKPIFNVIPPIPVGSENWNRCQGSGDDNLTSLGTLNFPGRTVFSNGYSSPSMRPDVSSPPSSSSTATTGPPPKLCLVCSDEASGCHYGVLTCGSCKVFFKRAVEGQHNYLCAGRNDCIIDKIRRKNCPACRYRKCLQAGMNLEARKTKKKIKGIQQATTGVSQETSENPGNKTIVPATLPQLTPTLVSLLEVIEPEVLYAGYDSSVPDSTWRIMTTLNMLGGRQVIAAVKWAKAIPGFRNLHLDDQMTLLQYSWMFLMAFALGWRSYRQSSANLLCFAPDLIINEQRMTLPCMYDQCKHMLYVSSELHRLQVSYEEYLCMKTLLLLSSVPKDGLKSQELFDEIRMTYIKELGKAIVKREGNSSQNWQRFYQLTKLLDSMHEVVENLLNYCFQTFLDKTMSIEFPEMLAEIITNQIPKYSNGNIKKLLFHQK

Take `COC(=O)c1sc(NC(=O)c2oc3ccccc3c2C)nc1C`: the activity change, negative = inhibition in assay [1] was -8%. The activity, negative = inhibition in assay [2] was 18.1%. For the same compound, the Potency in assay [3] is more than 20.6 µM.
Regarding `Cc1sc(-n2c(C)cc(/C=N/n3cnnc3)c2C)c(C#N)c1C`, in assay [1], the activity change, negative = inhibition was -9.91%. Moreover, the activity, negative = inhibition in assay [2] was -17%. Moreover, the Potency in assay [3] was more than 20.6 µM.
On to `C=CCn1c(=S)[nH]c2nc3c(cc2c1=O)COC(C)(C)C3`, for which, in assay [1], the activity change, negative = inhibition was 5.11%. In addition, the activity, negative = inhibition in assay [2] is 3.02%. For the same compound, the Potency in assay [3] is more than 20.6 µM.
In the case of `CCCn1c(SCC(N)=O)nc2c(c1=O)C1(CCCC1)Cc1ccccc1-2`, the activity change, negative = inhibition in assay [1] is -22.4%. Also, the activity, negative = inhibition in assay [2] is -8.32%. For the same compound, the Potency in assay [3] is more than 20.6 µM.
In the case of `COc1ccc(-c2nn3c(C4CCCCC4)nnc3s2)cc1OC`, in assay [1], the activity change, negative = inhibition is -3.44%. Moreover, the activity, negative = inhibition in assay [2] was 16.5%. The Potency in assay [3] is more than 20.6 µM.
On to `CCCCCOc1ccc(Cl)cc1CN1CCOCC1`, for which the activity change, negative = inhibition in assay [1] was 4.03%. Also, the activity, negative = inhibition in assay [2] was 4.37%. In addition, in assay [3], the Potency was more than 20.6 µM.
For `N#Cc1nc(-c2cccs2)oc1NCc1ccccc1`, the activity change, negative = inhibition in assay [1] was -20.6%. For the same compound, the activity, negative = inhibition in assay [2] is -1.04%. Moreover, in assay [3], the Potency was more than 20.6 µM.
The corresponding values for `Cc1nc(NCCN)c(C#N)c2c1COC(C)(C)C2` are -1.13%, 7.79% and more than 20.6 µM.
The corresponding values for `N#CC(C(=O)Nc1ccc(Cl)c(Cl)c1)=C1Nc2ccccc2N1` are -3.6%, -4.82% and more than 20.6 µM.
The corresponding values for `Cn1c(Cl)nc2c1c(=O)n(Cc1cccc(Br)c1)c(=O)n2C` are -23.7%, 12.7% and more than 20.6 µM.
In the case of `Cn1c(=O)c2c(nc(Oc3ccc4c(c3)OCO4)n2Cc2ccc(Br)cc2)n(C)c1=O`, in assay [1], the activity change, negative = inhibition is -5.35%. The activity, negative = inhibition in assay [2] was -4.55%. In addition, in assay [3], the Potency was more than 20.6 µM.
Take `O=C(/C=C\c1ccc(O)cc1)c1ccc(O)cc1O`: in assay [1], the activity change, negative = inhibition is -30% [at 38 µM]. Further, the activity, negative = inhibition in assay [2] is 25.4% [at 38 µM]. For the same compound, in assay [3], the Potency was more than 46 µM. The Potency result in assay [4] is “inactive”.
With `Cc1cc(=O)[nH]c(SCC(=O)c2ccccc2)c1C#N`, the activity change, negative = inhibition in assay [1] was 14.5%. Further, in assay [2], the activity, negative = inhibition is -5.21%. Further, the Potency in assay [3] is more than 20.6 µM.
The corresponding values for `CCC1(C)Cc2ccccc2-c2nc(NCCO)n(-c3ccccc3)c(=O)c21` (centres undefined) are 6.29%, -2.14% and more than 20.6 µM.
The corresponding values for `Nc1nnc(Cc2ccc(Cl)c(Cl)c2)s1` are 2.08%, 4.97% and more than 20.6 µM.
The corresponding values for `CCC[C@@H]1C[C@@H](C(=O)N[C@H]([C@@H](C)O)[C@H]2O[C@H](SC)[C@H](O)[C@@H](O)C2O)N(C)C1` (some centres undefined) are 8.75%, -0.0835% and more than 20.6 µM.
For the compound `N#Cc1nc(-c2cccs2)oc1NCc1ccccc1Cl`, the activity change, negative = inhibition in assay [1] is -29.4%. Also, the activity, negative = inhibition in assay [2] was -12.6%. The Potency in assay [3] was more than 20.6 µM.
For `CC1(C)Cc2c(C#N)c(OCC(=O)c3ccc(Cl)cc3)nc(-c3ccoc3)c2CO1`, the activity change, negative = inhibition in assay [1] is -4.81%. Moreover, the Potency in assay [3] is more than 20.6 µM.
For the compound `Cc1coc2c(O)cc3c(c12)OC1(N2CCCCC2)C(=O)NCCCC31` (centres undefined), the activity, negative = inhibition in assay [2] was -21.8%. Moreover, the Potency in assay [3] is more than 20.6 µM.
In the case of `O=C(Oc1oc(-c2ccco2)nc1C=Nc1ccccc1)c1ccoc1`, the activity change, negative = inhibition in assay [1] is -123% (active). Further, the Potency in assay [3] was more than 20.6 µM.
The corresponding values for `CCOC(=O)CSc1nc(N)c(C(=O)Nc2ccc(N(C)C)cc2)s1` are 0.0938% and more than 20.6 µM.
The corresponding values for `O=C(Oc1oc(-c2ccco2)nc1C=Nc1ccccc1)c1ccco1` are -124% (active) and more than 20.6 µM.
The corresponding values for `CCOC(=O)c1cc2c(=O)n3cccc(C)c3nc2n(C)c1=N` are -13% and more than 20.6 µM.
Turning to `COC(=O)c1cccc(Nc2cc(C)nc(-c3ccccc3O)n2)c1`, the activity, negative = inhibition in assay [2] is -15.1%. The Potency in assay [3] is more than 20.6 µM.
For the compound `N#CC1=C(SCC(=O)c2ccc(Cl)cc2)NC2=C(C(=O)CCC2)C1c1ccco1` (centres undefined), the activity change, negative = inhibition in assay [1] was -22.4%. In addition, the Potency in assay [3] was more than 20.6 µM.
On to `COc1ccccc1C(=O)NC(=Nc1nc2ccccc2o1)NC(=O)c1ccccc1OC`, for which the activity change, negative = inhibition in assay [1] was -110% (active). For the same compound, the Potency in assay [3] was more than 20.6 µM.
For `COc1ccc(C(=O)CSC2=C(C#N)C3(CCCCC3)C(C#N)=C(N)N2)cc1`, the activity change, negative = inhibition in assay [1] was 14.6%. The Potency in assay [3] was more than 20.6 µM.
The corresponding values for `CCSc1nc(N)c(C#N)c(-c2ccccc2Cl)c1C#N` are -7.47% and more than 20.6 µM.

Values taken from PubChem BioAssay (NCATS).
